An excerpt weighted towards active compounds, which were near 2.1% of everything screened.
FUS yeast rescue = qHTS for Suppressors of FUS Proteinopathy: Primary screen using FUS-linked yeast assay | S. cerevisiae FUS-expressing, growth rescue, OD600, 24 h | Potency, µM (doses to about 76.6 µM), usual class: activators | 390,000 compounds, 0.24% hits | AID 1347120, 2019;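 further: plate controls were DMSO vehicle for no effect and reference control for full effect; nearly all actives have a fitted effect of over 55% in size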
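Compound concentration series was pinned onto galactose-induced FUS-expressing yeast seeded at OD 0.005. Plates sat 24hr at 30C; absorbance at 600 nm gave growth. DMSO served as background control.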
Abeta rescue = qHTS for compounds that reverse cellular toxicity of Amyloid beta (A-beta) peptide in yeast: Primary Screen; yeast expressing A-beta42, growth rescue, OD600, 48 h; response scale: 0% DMSO, 100% iron-clioquinol control; Potency, µM (top dose mostly 46.1 µM), most hits filed as activators; 410,000 compounds, 0.063% hits; further: nearly all actives have a fitted effect of over 55% in size
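Yeast A-beta toxicity model in growth medium with pinned compounds, 48 h at 30 C; growth read as absorbance at 600 nm. Normalized to FeCl3/clioquinol equimolar mix (positive) and DMSO (negative).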
TDP43 rescue = qHTS of TDP-43 Inhibitors | Potency, µM (top dose mostly 46.1 µM), without a hit: at the top dose growth rescue (activation), actives largely listed as activators | TDP-43 expressing yeast growth rescue, BacTiter-Glo, 24 h | AID 652104, 2013 | 410,000 compounds, 1.8% hits; further: % of control where 0% means no effect; nearly all actives have a fitted effect of over 50% in size
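Galactose-induced TDP-43 yeast, OD600=0.02, compound pinned; 24 hr, 30 deg C; BacTiter-Glo luminescence for growth. Inhibitors of TDP-43 toxicity read as activators.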
aSyn yeast inh = qHTS of alpha-syn Inhibitors; Yeast expressing alpha-synuclein, growth rescue, BacTiter-Glo, 24 h; Potency, µM (doses to about 46.1 µM), for the others: at the top dose growth rescue (activation), hits mostly activators; 370,000 compounds, 0.14% hits; AID 652106, 2013; further: % of control where 0% means no effect; nearly all actives have a fitted effect of over 65% in size
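Screening used galactose-induced yeast with toxic alpha-synuclein levels, exposed to compound for 24 hr at 30 deg C. Cell growth, read with BacTiter-Glo luminescence, gave the measured signal.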
* hit, by the source's call; i = inactive; ? = inconclusive; nt = no result given; [ ] = dose if it differs, or a comment. The call rests on the fitted dose curve; in most records, active means well fitted curve in the direction sought with a large enough effect; inconclusive means small, poorly fitted or top-dose-only effect, or another doubt; inactive means no such curve, though single readings can be large; an effect the other way counts as inactive or inconclusive. Potency means the concentration at half of the fitted maximal effect.

SMILES	FUS yeast rescue	Abeta rescue	TDP43 rescue	aSyn yeast inh
CC(=O)c1sc(N/N=C\c2ccc(Br)cc2)nc1C	i	i	0%	1%
COC(=O)N/N=C/c1ccc(-c2ccccc2Cl)o1	i	i	20µM*	5%
Cc1ccc(CC(=O)N(Cc2nc(-c3ccc(C)cc3)no2)C(C)C)cc1	i	i	25µM*	nt
CCOc1cc(/C=N\O)cc(Cl)c1OCC	i	i	10µM*	-3%
CO[C@H]1CC[C@@]2(C)[C@@H](CC[C@@H]3[C@@H]2CC[C@@]2(C)[C@H]3C[C@H](C(=O)O)O[C@]23CCCO3)C1	i	i	16µM*	22%
COCCNC(=O)c1ccc2c(c1)nc(C)n2-c1cccc(Cl)c1	i	i	nt	nt
CC(C)C[C@@H]1COc2cc(Br)ccc2S(=O)(=O)N1Cc1cn(CC2CCCCC2)nn1	i	nt	nt	nt
O=C(NCC1CCCO1)c1ccc(-c2ccccc2Cl)o1 (stereo not given)	i	i	20µM*	20%
COc1cc(OC)cc(C(=O)NCCc2csc(-c3ccc(C(F)(F)F)cc3)n2)c1	i	i	18µM*	nt
Cc1onc(-c2ccc3c(c2)OCO3)c1-c1ccc2[nH]ccc2c1	i	i	22µM*	-24%
Nc1nc(Nc2ccccc2)nc(C(F)(F)F)n1	i	i	-1%[1.82 µM]	-24%
COc1ccc(/C=C2/C(=O)ON=C2C)cc1Br	i	i	-44%	-13%
Cc1nc2ccc(NS(=O)(=O)c3c(F)cc(F)cc3Br)cc2s1	i	i	16µM*	?
CC(=O)c1sc(Nc2ccccc2)nc1C	i	i	0%	12%
COc1ccc(C2=Nc3ccccc3N(C(=O)c3ccc4c(c3)OCO4)C2C(=O)NCc2ccccc2)cc1 (stereo not given)	?	i	?	7%
COc1ccc(Br)cc1CN(C)C(=O)CNC(=O)c1ccc2ccccc2c1	i	i	22µM*	-6%
O=C(NCc1cccc2ccccc12)C1CCCN(c2nc3ccccc3o2)C1 (stereo not given)	i	nt	nt	nt
Cc1ccc(S(=O)(=O)N2C=C(c3ccccc3)c3ccccc3-c3ccccc32)cc1	i	nt	nt	nt
C=CCNc1nc(N)c([N+](=O)[O-])c(Nc2ccccc2OC)n1	i	i	16µM*	6%
COc1cnc(-c2ccccn2)nc1Sc1ccccc1	i	?	-21%	-9%
O=C(Nc1ccc(Cl)cc1)c1ccc2ncsc2c1	i	i	-7%	-19%
O=C(CN1CC[n+]2c(-c3cccs3)csc21)c1ccc(-c2ccccc2)cc1	i	i	3.5µM*	-11%
CCN(C(=O)[C@@H]1CCCN1C(=O)c1cccs1)c1nc2cc(Cl)ccc2s1	i	i	13µM*	3%
O=C1c2ccccc2NC(c2ccc(F)cc2)N1Cc1ccccc1 (stereo not given)	i	i	20µM*	2%
CC(C)(C)n1nnnc1C(c1cccnc1)N1CCN(c2ccccn2)CC1 (stereo not given)	i	i	-5%	10%
SMILES	FUS yeast rescue	Abeta rescue	TDP43 rescue	aSyn yeast inh
CCOC(=O)[C@@]12CCC3=C1N(CCC3)C(=O)[C@H](CC(=O)N1CCN(C(=O)C3CC3)CC1)C2	i	nt	nt	nt
COC(=O)[C@]1(C)N[C@H](CN(C)S(=O)(=O)c2ccccc2)[C@@H]2C(=O)N(C)C(=O)[C@@H]21	i	i	14%	-6%
O=C(Nc1nccs1)C1CCN(S(=O)(=O)c2c(Cl)cccc2Cl)CC1	i	?	14µM*	5%
CCCCN(C)C(=O)CN1C(=O)C2CCCCN2C(=O)c2ccccc21 (stereo not given)	i	nt	nt	nt
Cc1ccc(S(=O)(=O)NCCc2cn3ccsc3n2)cc1	i	i	9%	nt
Cc1nc([N+](=O)[O-])cn1CC(O)c1ccc2c(c1)OCCO2 (stereo not given)	nt	nt	nt	-1%
COc1ccc(NCc2cc3cc4c(cc3n(CC(=O)Nc3ccccc3)c2=O)OCO4)cc1	i	i	13%	nt
CCCOC(=O)c1ccc(NC(=O)c2cc(OC)c(OC)c(OC)c2Br)cc1	i	i	13µM*	6%
N#Cc1ccccc1CSc1nc2ccsc2c(=O)n1Cc1ccccn1	i	i	?	14%
O=C(Nc1cccc(C(F)(F)F)c1)c1csc(-c2ccncc2)n1	i	i	-8%	-4%
NC(=S)Nc1cc2ccccc2c2ccccc12	i	i	22µM*	0%
CCC[C@H]1[C@@H](NC(=O)c2cccc(C(F)(F)F)c2)CC[C@@]23CCCN2C(=O)CCC[C@@H]13	i	nt	nt	nt
O=C(C1CCN(c2ncnc3c2sc2cccc(F)c23)CC1)N1CCN(C(=O)C2CCCO2)CC1 (stereo not given)	i	nt	nt	nt
O=C(OC12CCCN(C1)/C(=C/c1cccnc1)C2)c1ccco1 (stereo not given)	i	nt	nt	nt
Fc1ccc(-c2nc3ccc(Br)cn3c2Cc2cccc(Cl)c2)cc1	i	i	35µM*	4%
N#C/C(=C\c1ccc[nH]1)Sc1nc2ccccc2s1	i	i	22µM*	3%
CCCCCN(C(=O)CCC(=O)OC(C)C(=O)c1ccc(Cl)cc1)c1c(N)n(CCCC)c(=O)[nH]c1=O (stereo not given)	32µM*	i	-4%	1%
CC(C)(C)c1ccc(OCC(=O)NNC(=S)NC(=O)c2ccccc2[N+](=O)[O-])c(Br)c1	i	i	18µM*	?
O=c1[nH]c(SCc2ccccc2)ncc1S(=O)(=O)c1ccccc1	nt	nt	nt	3%
Cc1ccc2c(c1)C1CS(=O)(=O)N(CCc3ccccc3)C(=O)N1C2 (stereo not given)	i	nt	nt	nt
Cc1ccc(S(=O)(=O)N2CCN(c3nc(-c4cccs4)nc4ccccc34)CC2)c(C)c1	nt	nt	nt	-9%
Cc1cccc(N2CCN(C(=O)C3CCN(C(=O)c4cc5sccc5n4C)CC3)CC2C)c1 (stereo not given)	32µM*	?	20%	nt
O=C(c1cc(-c2ccccc2)on1)N1CCCc2ccccc21	i	i	30%	0%
O=C(Cc1ccccc1)Nc1c(C(=O)c2ccccc2)oc2ccccc12	i	i	15%	nt
CCOC(=O)N/C(N)=N/c1nc2ccccc2s1	i	i	11µM*	nt
SMILES	FUS yeast rescue	Abeta rescue	TDP43 rescue	aSyn yeast inh
N/C(=N\OC(=O)c1ccccc1Cl)c1ccccn1	i	i	-27%	-27%
O=C(Cc1ccc(Cl)c(Cl)c1)Nc1ccc(S(=O)(=O)Nc2ccon2)cc1	i	nt	nt	nt
COc1ccc(C(=O)N2CCN(c3ccccc3OC)CC2)cc1	i	i	?	10%
CCn1nc(C)c2c(-c3ccccc3)cc(=O)n(C(C)C(=O)NCCc3ccccc3)c21 (stereo not given)	i	i	?	nt
CC1(C)CC(=O)C(CC(=O)NC2CCCc3ccccc32)C(=O)C1 (stereo not given)	i	i	25µM*	0%
Cc1cccc(OCCN2CSC(=S)N(C)C2)c1	i	i	22%	-8%
CCN(CC)C(=O)CSc1nc2ccc(NC(=O)CSc3nnc(N)s3)cc2s1	10µM*	i	-5%	0%
COc1ccc(OC)c(NS(=O)(=O)c2ccc(-c3cc(C)no3)s2)c1	i	i	16µM*	nt
C=CCC[C@H](CCCCC)OC(=O)/C=C/[C@H](O)[C@@H](O)C[C@H](O)CC=C	i	i	13%	?

From PubChem
